We go through seven compounds from PubChem BioAssay (NCATS).

Unmarked numbers belong to inactive results. Inconclusive results are not listed. Active and inactive are the calls of the source. Unless noted, the call rests on the fitted dose curve; in most records, active means well fitted curve in the direction sought with a large enough effect; inconclusive means small, poorly fitted or top-dose-only effect, or another doubt; inactive means no such curve, though single readings can be large; an effect the other way counts as inactive or inconclusive.

The target in experiment [1] is Rap guanine nucleotide exchange factor 3 (Homo sapiens) (UniProt O95398). As to the kind of experiment: Confirmatory qHTS for antagonist of cAMP-regulated guanine nucleotide exchange factor 3 (EPAC1) (AID 1645880).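 Further: plate controls were DMSO only for no effect and full effect of the ATA control for full effect; nearly all actives have a fitted effect of over 55% in size.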 The settings on record: EPAC1 Rap1B-BODIPY-GDP exchange, fluorescence; activity, negative = inhibition: at 115 µM (top of the series). In short, it runs like this: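 Released BODIPY-GDP fluoresces less than Rap1-bound BODIPY-GDP; the signal is followed at 480/540 nm at 5-min intervals over 30 min, after 5 min at room temperature. Reactions contain 100 nM EPAC1, 250 nM RAP1B-BODIPY-GDP and 50 uM GDP; results are normalized to ATA and DMSO.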
Sequence of Rap guanine nucleotide exchange factor 3 (Homo sapiens) (O95398 whole entry, looked up): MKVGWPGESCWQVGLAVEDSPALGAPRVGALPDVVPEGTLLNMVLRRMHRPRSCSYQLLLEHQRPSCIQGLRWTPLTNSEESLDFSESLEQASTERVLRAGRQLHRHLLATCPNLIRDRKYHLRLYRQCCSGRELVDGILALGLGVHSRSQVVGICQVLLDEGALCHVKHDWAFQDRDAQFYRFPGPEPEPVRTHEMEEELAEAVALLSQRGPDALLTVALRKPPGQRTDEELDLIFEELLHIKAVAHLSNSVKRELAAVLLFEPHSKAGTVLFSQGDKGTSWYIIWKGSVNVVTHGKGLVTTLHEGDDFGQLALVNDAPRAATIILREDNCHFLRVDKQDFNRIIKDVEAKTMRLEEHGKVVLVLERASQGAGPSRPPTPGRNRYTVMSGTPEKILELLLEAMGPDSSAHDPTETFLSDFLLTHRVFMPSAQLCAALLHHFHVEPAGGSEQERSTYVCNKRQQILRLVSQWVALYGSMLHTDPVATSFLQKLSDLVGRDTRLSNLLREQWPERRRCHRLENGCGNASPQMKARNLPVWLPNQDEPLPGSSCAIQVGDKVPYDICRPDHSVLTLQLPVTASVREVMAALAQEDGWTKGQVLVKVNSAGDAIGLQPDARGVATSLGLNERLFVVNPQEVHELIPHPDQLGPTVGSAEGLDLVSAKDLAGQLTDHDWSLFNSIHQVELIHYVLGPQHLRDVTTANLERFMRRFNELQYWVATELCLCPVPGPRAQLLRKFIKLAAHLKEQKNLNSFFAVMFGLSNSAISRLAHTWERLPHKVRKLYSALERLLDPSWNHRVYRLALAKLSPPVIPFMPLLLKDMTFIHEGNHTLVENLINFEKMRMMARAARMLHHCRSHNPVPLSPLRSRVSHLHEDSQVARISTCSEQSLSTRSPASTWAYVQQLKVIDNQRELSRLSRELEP
(Quantitative high-throughput screening tests each substance at several concentrations.)

For experiment [2] the target is unchanged. As to the kind of experiment: Confirmatory qHTS for agonist of cAMP-regulated guanine nucleotide exchange factor 3 (EPAC1) (AID 1645881).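 Further: EPAC1 catalysed release of BODIPY-GDP from Rap1B seen as fluorescence loss; 100% = effect of cAMP agonist control; nearly all actives have a fitted effect of over 75% in size.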
Experiment [3] shares this target. Description: Counterscreen qHTS for antagonist of cAMP-regulated guanine nucleotide exchange factor 3 (EPAC1) (AID 1645888). Further: % of control where 0% means no effect. The method, boiled down: (§1)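 Rap1B-BODIPY-GDP 250 nM + GDP 50 uM; cpds 7-pt, final 9.74 nM–152 uM (activator mode) or from 7.32 nM upwards (inhibitor mode); RT; FI 480/540 nm at 5 and 30 min, then ± cAMP, reread.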
In general terms: Counterscreens check selectivity or assay interference.

The target is the same in experiment [4]. Description: Counterscreen qHTS for agonist of cAMP-regulated guanine nucleotide exchange factor 3 (EPAC1) (AID 1645889). Further: % of control where 0% means no effect; nearly all actives have a fitted effect of over 40% in size. The method, boiled down: as §1
For experiment [5], the target named is Cytochrome P450 1A2 (Homo sapiens) (UniProt P05177). As to the kind of experiment: p450-cyp1a2 (AID 410; calls by dose curve; further: potency means the concentration at half of the fitted maximal effect). The method, boiled down: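 Read-out is luminescence from luciferin produced by CYP1A2 demethylation of Luciferin-ME (100uM, at Km). Detection reagent stopped the 60 min NADPH-dependent reaction; signals were normalized to 57 uM furafylline.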
For experiment [6], the target named is Glucocorticoid receptor (Homo sapiens) (UniProt P04150). As to the kind of experiment: GR-GFP Redistribution (AID 450;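 active means compounds whose dose series gives a full or clear partial fitted curve of increased nuclear translocation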; further: potency means the concentration at half of the fitted maximal effect). To be noted: U2OS GR-GFP nuclear translocation, laser cytometry, 2 h.
Sequence of Glucocorticoid receptor (Homo sapiens) (P04150 whole entry, looked up): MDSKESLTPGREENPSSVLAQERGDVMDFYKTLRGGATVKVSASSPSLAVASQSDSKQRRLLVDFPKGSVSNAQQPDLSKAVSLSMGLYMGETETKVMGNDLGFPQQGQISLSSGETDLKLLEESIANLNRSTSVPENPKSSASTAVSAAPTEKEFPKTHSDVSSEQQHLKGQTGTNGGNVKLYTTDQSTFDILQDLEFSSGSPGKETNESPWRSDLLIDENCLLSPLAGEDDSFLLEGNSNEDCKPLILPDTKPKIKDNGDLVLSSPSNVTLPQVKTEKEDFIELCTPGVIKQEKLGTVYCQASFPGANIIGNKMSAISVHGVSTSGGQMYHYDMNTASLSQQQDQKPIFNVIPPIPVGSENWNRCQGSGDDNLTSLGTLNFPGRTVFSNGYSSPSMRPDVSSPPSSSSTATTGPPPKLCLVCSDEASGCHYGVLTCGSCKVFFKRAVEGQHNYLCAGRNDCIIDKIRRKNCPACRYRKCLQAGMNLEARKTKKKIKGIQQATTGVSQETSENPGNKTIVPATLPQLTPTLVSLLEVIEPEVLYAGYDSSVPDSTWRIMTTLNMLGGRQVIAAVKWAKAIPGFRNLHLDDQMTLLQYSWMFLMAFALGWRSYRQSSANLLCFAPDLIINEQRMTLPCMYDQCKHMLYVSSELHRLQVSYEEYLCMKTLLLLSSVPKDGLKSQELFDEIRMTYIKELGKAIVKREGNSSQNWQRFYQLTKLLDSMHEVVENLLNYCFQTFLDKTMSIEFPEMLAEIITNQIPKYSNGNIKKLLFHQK
For experiment [7] the target is unchanged. Description: GR-EFC Redistribution (AID 451; calls by dose curve; further: potency means the concentration at half of the fitted maximal effect). To be noted: CHO-K1 GR-EFC translocation, beta-gal luminescence, 2 h. In short, it runs like this:
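Translocation of GR-ED fusion to nuclear EA restores b-gal, read by luminescence after 1 h room-temperature detection. Engineered CHO-K1 biosensor cells, 1,000/well, exposed 2 h at 37 C to titrations up to 46 uM final.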

For experiment [8], the target named is Mitogen-activated protein kinase 10 (Mus musculus) (UniProt Q61831). Description: JNK3 AlphaScreen Assay (AID 530; active means well fitted curve in either direction with a large enough effect, not every such curve was filed as active;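 further: kinase came from lysate of stimulated human HepG2 cells; potency means the concentration at half of the fitted maximal effect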). In short, it runs like this: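 Kinase buffer: 20 mM Tris-HCl pH 7.6, 10 mM MgCl2, 1 mM DTT, 0.1 mM Na3VO4, 0.01% Tween-20; ATP 10 uM. Substrate biotin-GST-cJun(1-79), enzyme from activated HepG2 lysates. Detection by Ser73 phospho-antibody AlphaScreen.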
On the technique in general: Alpha assays give light when donor and acceptor beads are brought close together.

Experiment [9] addresses Cytochrome P450 2C9 (Homo sapiens) (UniProt P11712). Description: qHTS Assay for Inhibitors and Substrates of Cytochrome P450 2C9 (AID 883). Further: potency means the concentration at half of the fitted maximal effect; nearly all actives have a fitted effect of over 60% in size. The method, boiled down: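 Inhibition of CYP2C9 is scored as loss of luminescence, with 57uM sulphaphenazole defining 100% inhibition. Substrate Luciferin-H is used at 100uM, equal to its KM; enzyme at 10nM in 25mM KPO4, 60 min at 37C with NADPH regeneration.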

The target of experiment [10] is Cytochrome P450 3A4 (Homo sapiens) (UniProt P08684). Description: qHTS Assay for Inhibitors and Substrates of Cytochrome P450 3A4 (AID 884). Further: potency means the concentration at half of the fitted maximal effect; nearly all actives have a fitted effect of over 50% in size. The method, boiled down:
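Luminescent readout of luciferin produced by CYP3A4 (20 nM) dealkylation of Luciferin-PPXE, 25 uM (its KM). NADPH-driven reaction ran 60 min at RT after 10 min compound preincubation; data scaled to 57 uM ketoconazole as 100% inhibition.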

The target is the same in experiment [11]. Description: qHTS Assay for Activators of Cytochrome P450 3A4 (AID 885). Further: nearly all actives have a fitted effect of over 65% in size. The method, boiled down: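 Using 20nM recombinant human CYP3A4 in potassium phosphate (200mM), substrate Luciferin-PPXE at 25uM, luminescent luciferin detection followed a 60-min RT NADPH reaction; data scaled to 57 uM ketoconazole.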
The target in experiment [12] is Cytochrome P450 2D6 (Homo sapiens) (UniProt P10635). As to the kind of experiment: qHTS Assay for Inhibitors and Substrates of Cytochrome P450 2D6 (AID 891). Further: potency means the concentration at half of the fitted maximal effect; nearly all actives have a fitted effect of over 60% in size. In short, it runs like this: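 Luminescent read-out of luciferin formed by 5 nM human CYP2D6 demethylating 30 uM Luciferin-ME EGE (Km level) over 60 min at room temperature after NADPH regeneration addition. Data normalized to full inhibition by 1.43 uM quinidine.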
Sequence of Cytochrome P450 2D6 (Homo sapiens) (P10635 whole entry, looked up): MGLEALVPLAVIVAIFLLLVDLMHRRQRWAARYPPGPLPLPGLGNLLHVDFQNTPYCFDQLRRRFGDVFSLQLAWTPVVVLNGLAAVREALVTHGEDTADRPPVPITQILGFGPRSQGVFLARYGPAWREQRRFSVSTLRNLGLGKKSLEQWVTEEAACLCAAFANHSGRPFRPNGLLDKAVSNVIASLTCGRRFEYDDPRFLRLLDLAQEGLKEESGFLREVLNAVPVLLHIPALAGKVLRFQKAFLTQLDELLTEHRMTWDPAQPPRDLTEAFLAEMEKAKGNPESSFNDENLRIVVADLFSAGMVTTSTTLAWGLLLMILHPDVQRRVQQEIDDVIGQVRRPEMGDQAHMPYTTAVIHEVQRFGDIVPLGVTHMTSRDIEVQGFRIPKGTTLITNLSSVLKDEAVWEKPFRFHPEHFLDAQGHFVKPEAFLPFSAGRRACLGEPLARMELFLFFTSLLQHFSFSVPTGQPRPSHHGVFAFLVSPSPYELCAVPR

Experiment [13] deals with Cytochrome P450 2C19 (Homo sapiens) (UniProt P33261). As to the kind of experiment: qHTS Assay for Inhibitors and Substrates of Cytochrome P450 2C19 (AID 899). Further: potency means the concentration at half of the fitted maximal effect; nearly all actives have a fitted effect of over 60% in size. In short, it runs like this:
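5nM enzyme + 10uM Luciferin-H EGE (=KM), 50mM KPO4; cpd pin-transferred, 10 min 37C; NADPH regen, 60 min 37C; stopped w/ luciferin detection reagent, 20 min; luminescence. Normalized to 57uM ketoconazole (AC100).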

Experiment [14] has as its target DNA dC->dU-editing enzyme APOBEC-3G (Homo sapiens) (UniProt Q9HC16). Description: qHTS for inhibitors of Vif-A3G interactions: Validation (AID 588379). Further: 0% is about no effect. The method, boiled down: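 Yellow fluorescence (Ex 488, Em 500-530) of Vif-coexpressing HeLa A3G-eYFP cells, scanned by Acumen cytometer, reports blocked A3G degradation. Cells plated at 700/well overnight at 37 deg C before compound addition, then a further overnight compound incubation at 37 deg C.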

Experiment [15] in a line: qHTS for Inhibitors of the vitamin D receptor (VDR): Hit Validation using a Texas Red Assay (AID 602201). Further: on the % scale 0 is the no-effect control and ±100 the full control effect. The method, boiled down:
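After a 2-hour room-temperature incubation, polarization of Texas-Red emission was read (Ex 595 nm/Em 615 nm). Final mix contained 7 nM Texas Red, 1.5 uM VDR-LBD and LG19078.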

The target in experiment [16] is Rap guanine nucleotide exchange factor 4 (Homo sapiens) (UniProt Q8WZA2). As to the kind of experiment: Confirmatory qHTS for agonist of cAMP-regulated guanine nucleotide exchange factor 4 (EPAC2) (AID 1645884). Further: on the % scale 0 is the no-effect control and ±100 the full control effect; nearly all actives have a fitted effect of over 65% in size.
Sequence of Rap guanine nucleotide exchange factor 4 (Homo sapiens) (Q8WZA2 whole entry, looked up): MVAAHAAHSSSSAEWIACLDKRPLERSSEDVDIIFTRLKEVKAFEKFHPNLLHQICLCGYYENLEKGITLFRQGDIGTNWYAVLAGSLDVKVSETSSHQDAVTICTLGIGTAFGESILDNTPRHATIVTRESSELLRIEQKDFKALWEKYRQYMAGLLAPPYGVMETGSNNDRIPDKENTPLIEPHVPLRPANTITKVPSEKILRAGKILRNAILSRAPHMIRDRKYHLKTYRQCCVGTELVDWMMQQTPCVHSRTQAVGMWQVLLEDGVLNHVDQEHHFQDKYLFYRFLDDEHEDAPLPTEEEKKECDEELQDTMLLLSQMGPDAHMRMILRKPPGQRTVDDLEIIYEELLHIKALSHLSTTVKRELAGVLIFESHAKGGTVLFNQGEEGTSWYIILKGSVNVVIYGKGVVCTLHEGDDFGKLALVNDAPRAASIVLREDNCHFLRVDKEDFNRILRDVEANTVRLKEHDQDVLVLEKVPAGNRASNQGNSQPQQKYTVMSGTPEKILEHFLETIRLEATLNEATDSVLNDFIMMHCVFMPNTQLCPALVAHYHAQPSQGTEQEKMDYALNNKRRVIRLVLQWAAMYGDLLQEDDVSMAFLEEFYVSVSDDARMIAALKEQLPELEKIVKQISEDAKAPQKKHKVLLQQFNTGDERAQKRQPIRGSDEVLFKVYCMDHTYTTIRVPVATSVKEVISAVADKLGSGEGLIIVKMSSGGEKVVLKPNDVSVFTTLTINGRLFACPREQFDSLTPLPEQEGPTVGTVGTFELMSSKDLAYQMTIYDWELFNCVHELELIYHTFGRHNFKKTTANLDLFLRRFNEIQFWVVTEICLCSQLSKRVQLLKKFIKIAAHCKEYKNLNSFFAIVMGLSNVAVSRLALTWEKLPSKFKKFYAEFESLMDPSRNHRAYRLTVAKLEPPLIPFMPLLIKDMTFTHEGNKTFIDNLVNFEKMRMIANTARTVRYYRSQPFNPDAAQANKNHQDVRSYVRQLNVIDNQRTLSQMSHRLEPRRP
The target is the same in experiment [17]. As to the kind of experiment: Confirmatory qHTS for antagonist of cAMP-regulated guanine nucleotide exchange factor 4 (EPAC2) (AID 1645885). Further: nearly all actives have a fitted effect of over 25% in size. On activity change, negative = inhibition: on the % scale 0 is the no-effect control and ±100 the full control effect.

Sequence of Cytochrome P450 3A4 (Homo sapiens) (P08684 whole entry, looked up): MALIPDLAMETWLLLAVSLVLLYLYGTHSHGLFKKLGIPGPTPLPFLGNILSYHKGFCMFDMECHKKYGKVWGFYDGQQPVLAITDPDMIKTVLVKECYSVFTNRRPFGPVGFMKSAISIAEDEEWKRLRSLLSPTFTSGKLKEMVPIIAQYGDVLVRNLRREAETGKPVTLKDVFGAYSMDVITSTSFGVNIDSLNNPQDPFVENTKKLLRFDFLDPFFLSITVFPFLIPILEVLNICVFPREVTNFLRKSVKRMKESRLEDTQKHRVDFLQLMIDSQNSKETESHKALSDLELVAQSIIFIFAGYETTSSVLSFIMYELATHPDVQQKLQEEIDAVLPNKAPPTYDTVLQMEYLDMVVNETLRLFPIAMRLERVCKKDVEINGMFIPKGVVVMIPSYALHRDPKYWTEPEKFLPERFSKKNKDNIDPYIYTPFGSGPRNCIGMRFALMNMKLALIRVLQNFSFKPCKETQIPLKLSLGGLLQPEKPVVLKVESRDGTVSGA
Sequence of DNA dC->dU-editing enzyme APOBEC-3G (Homo sapiens) (Q9HC16 whole entry, looked up): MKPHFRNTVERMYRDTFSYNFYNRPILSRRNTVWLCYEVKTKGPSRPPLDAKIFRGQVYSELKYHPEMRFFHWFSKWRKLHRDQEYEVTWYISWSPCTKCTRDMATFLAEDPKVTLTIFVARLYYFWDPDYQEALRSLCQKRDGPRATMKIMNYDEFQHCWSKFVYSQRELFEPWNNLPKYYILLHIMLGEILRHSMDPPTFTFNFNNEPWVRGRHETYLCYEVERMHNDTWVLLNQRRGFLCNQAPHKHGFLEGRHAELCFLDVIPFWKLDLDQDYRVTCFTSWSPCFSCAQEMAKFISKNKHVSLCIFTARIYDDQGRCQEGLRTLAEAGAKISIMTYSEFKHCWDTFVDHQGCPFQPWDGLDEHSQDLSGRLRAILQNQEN
Sequence of Cytochrome P450 2C19 (Homo sapiens) (P33261 whole entry, looked up): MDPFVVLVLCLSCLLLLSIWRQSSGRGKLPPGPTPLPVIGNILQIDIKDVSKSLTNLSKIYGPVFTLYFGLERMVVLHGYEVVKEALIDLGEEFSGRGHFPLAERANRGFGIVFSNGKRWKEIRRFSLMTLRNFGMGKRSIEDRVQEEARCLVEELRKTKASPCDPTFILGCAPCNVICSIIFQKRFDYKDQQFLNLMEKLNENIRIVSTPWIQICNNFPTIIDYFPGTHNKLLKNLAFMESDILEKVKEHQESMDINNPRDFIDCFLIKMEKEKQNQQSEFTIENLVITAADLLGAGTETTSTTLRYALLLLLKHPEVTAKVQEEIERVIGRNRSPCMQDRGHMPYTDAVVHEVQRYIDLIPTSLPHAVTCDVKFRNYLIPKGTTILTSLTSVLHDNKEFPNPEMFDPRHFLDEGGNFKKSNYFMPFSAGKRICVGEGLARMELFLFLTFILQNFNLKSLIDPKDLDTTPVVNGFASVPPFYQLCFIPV

As for `Cc1ccc2cccc(Oc3nnnn3-c3ccccc3)c2n1`, the Potency entry in experiment [1], in [2], in experiment [3] and in experiment [4] was “inactive” throughout.

In the case of `COc1cc2cc3c4c(cc(OC)c(OC)c4c2cc1OC)CCN3C`, the Potency in experiment [5] is 79.4 nM (active); in [6], > 46000 nM; in [7] it was > 46000 nM; in experiment [8] it was 158 nM (active); in experiment [9], 794 nM (active); in [10] it was 3980 nM (active). The Potency is 3980 nM (active) in experiment [12] and 50.1 nM (active) in experiment [13]. Also, the compound was classed as inactive in experiment [11] and in [14].

`O=C(O)c1cc(Nc2cc(Cl)c3nonc3c2[N+](=O)[O-])ccc1O`: the Potency result in experiment [15] was “inactive”.

With `COc1ccc(CN(C)C(=O)CC(c2ccccc2)c2ccccc2)cc1`, the Potency result in experiment [1], in experiment [16], in experiment [17], in [3] and in experiment [4] was “inactive” throughout.

As to `CC(=O)NC(c1cccc(F)c1)c1nc(-c2ccccc2)cs1` (centres undefined), the Potency entry in [1] and in experiment [17] was “inactive” throughout. In addition, the activation was 10% [at 17.1 µM, percent relative to cAMP agonist control] in experiment [16] and 45.7% [at 30.8 µM] in [4]. Moreover, the activity change, negative = inhibition in experiment [3] was -20.8% [at 30.8 µM].

In the case of `CCOC(=O)C1=C(C)N=c2s/c(=C/c3ccc(OCC(=O)O)c(OC)c3)c(=O)n2C1c1ccc(Cl)cc1` (centres undefined), the Potency result in experiment [1], in experiment [16], in experiment [17], in experiment [3] and in [4] was “inactive” throughout.

For `COc1ccc(NC(=O)c2c(-c3ccccc3)c(-c3ccccc3)nn(C)c2=O)c(OC)c1`, the Potency entry in experiment [1], in [16], in [17] and in experiment [3] was “inactive” throughout.
